Test results: PubChem BioAssay AID1159580 (chemical genetic matrix, 2015)
Several values for one entry are separate records, joined by “and”; a condition that tells them apart may be missing. Equal entries are not always repeated. The whole screen tested about 5,500 compounds, of which about 2,000 (36%) were called active. About 18% were inconclusive and are not listed. No stated cut-off is given here; in the data, active means normalized growth mostly below about 0.91 (no sharp cut-off); inconclusive means no clear call, values can overlap the other calls; inactive means mostly above about 0.92. The list shows a part of the results.

Assay: chemical genetic growth profiling, strain panel (AID 1159580);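 further: tested at 20 µM; growth read once vehicle control cultures reached saturation at 30 °C; 1 = growth at the plate median or of vehicle wells; lower values mean less growth of the strain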
Details: S. cerevisiae deletion strains, growth OD

Measured: normalized growth

Cc1onc(-c2ccccc2Cl)c1C(=O)N[C@@H]1C(=O)N2[C@@H]1SC(C)(C)[C@@H]2C(=O)O
inactive: locus YAL013W, strain DEP1, active compounds read low 1.01 | locus YAL021C, strain ccr4, active compounds read low 1.06 | locus YAL026C, strain drs2, active compounds read low 1.02 | locus YAL030W, strain snc1, active compounds read low 1.02 | locus YBL061C, strain skt5, active compounds read low 1.02 | locus YBR009C, strain hhf1, active compounds read low 0.994 | locus YBR021W, strain FUR4, active compounds read low 1.02 | locus YBR023C, strain chs3, active compounds read low 1.03 | locus YBR171W, strain sec66, active compounds read low 1.03 | locus YBR229C, strain ROT2, active compounds read low 1.01 | locus YBR231C, strain swc5, active compounds read low 1.03 | locus YBR279W, strain paf1, active compounds read low 1 | locus YCL011C, strain gbp2, active compounds read low 1.02 | locus YCL016C, strain dcc1, active compounds read low 1.01 | locus YCL029C, strain bik1, active compounds read low 1.05 | locus YCL069W, strain vba3, active compounds read low 1.03 | locus YCR088W, strain abp1, active compounds read low 1.01 | locus YDL005C, strain med2, active compounds read low 1.02 | locus YDL035C, strain GPR1, active compounds read low 1 | locus YDL040C, strain nat1, active compounds read low 1.02 | locus YDL074C, strain BRE1, active compounds read low 1.03 | locus YDL101C, strain DUN1, active compounds read low 1.01 | locus YDL134C, strain PPH21, active compounds read low 1.01 | locus YDL185W, strain tfp1, active compounds read low 1.01 | locus YDL192W, strain arf1, active compounds read low 1.01 | locus YDR001C, strain nth1, active compounds read low 1.04 | locus YDR069C, strain doa4, active compounds read low 1.03 | locus YDR101C, strain arx1, active compounds read low 1.02 | locus YDR137W, strain rgp1, active compounds read low 0.971 | locus YDR150W, strain NUM1, active compounds read low 1 | locus YDR159W, strain sac3, active compounds read low 1 | locus YDR162C, strain NBP2, active compounds read low 1.02 | locus YDR195W, strain ref2 1.03 | locus YDR297W, strain sur2, active compounds read low 1.02 | locus YDR318W, strain mcm21, active compounds read low 1.03 | locus YDR334W, strain swr1, active compounds read low 1 | locus YDR335W, strain msn5, active compounds read low 1.01 | locus YDR388W, active compounds read low 1.02 | locus YDR392W, strain spt3, active compounds read low 0.998 | locus YDR502C, strain sam2, active compounds read low 1.02 | locus YEL003W, strain gim4, active compounds read low 1.02 | locus YEL037C, strain rad23, active compounds read low 1.02 | locus YEL061C, strain CIN8 (second series), active compounds read low 1.02 | locus YEL061C, strain CIN8, active compounds read low 1.01 | locus YER015W, strain faa2, active compounds read low 1.02 | locus YER016W, strain bim1, active compounds read low 0.994 | locus YER110C, active compounds read low 1.01 | locus YER111C, strain swi4, active compounds read low 1.03 | locus YER155C, strain BEM2 (second series), active compounds read low 1.06 | locus YER155C, strain BEM2, active compounds read low 1.01 | locus YER167W, strain BCK2, active compounds read low 1.01 | locus YFR010W, strain ubp6, active compounds read low 1.02 | locus YGL078C, strain dbp3, active compounds read low 1.02 | locus YGL086W, strain mad1, active compounds read low 1.01 | locus YGL167C, strain pmr1, active compounds read low 1.03 | locus YGL173C, strain kem1, active compounds read low 1.01 | locus YGL227W, strain vid30, active compounds read low 1.01 | locus YGL240W, strain doc1, active compounds read low 1.02 | locus YGL248W, strain PDE1, active compounds read low 1.02 | locus YGL253W, strain hxk2, active compounds read low 1.02 | locus YGR078C, strain PAC10, active compounds read low 1.01 | locus YGR135W, strain pre9, active compounds read low 1.03 | locus YGR229C, strain SMI1, active compounds read low 1.02 | locus YGR252W, strain gcn5, active compounds read low 1.05 | locus YHR013C, strain ard1, active compounds read low 1.04 | locus YHR027C, strain rpn1, active compounds read low 1.02 | locus YHR030C, strain SLT2, active compounds read low 1.01 and 1 | locus YHR079C, strain IRE1 (second series), active compounds read low 1.02 | locus YHR079C, strain IRE1, active compounds read low 1 | locus YHR094C, strain hxt1, active compounds read low 1.02 | locus YHR129C, strain ARP1, active compounds read low 1.01 | locus YHR142W, strain chs7, active compounds read low 1.02 | locus YHR200W, strain rpn10, active compounds read low 1.03 | locus YIL066C, strain RNR3, active compounds read low 1.01 | locus YIL073C, strain SPO22, active compounds read low 1.06 | locus YIL125W, strain kgd1, active compounds read low 1.03 | locus YIR030C, strain dcg1, active compounds read low 1.02 | locus YJL092W, strain hpr5, active compounds read low 1.03 | locus YJL095W, strain BCK1 (second series), active compounds read low 1.02 | locus YJL095W, strain BCK1, active compounds read low 1.02 and 0.998 | locus YJL115W, strain asf1, active compounds read low 1.01 | locus YJL129C, strain trk1, active compounds read low 1.05 | locus YJL134W, strain LCB3, active compounds read low 1 | locus YJL154C, strain vps35, active compounds read low 1.03 | locus YJL164C, strain tpk1, active compounds read low 1.01 | locus YJL166W, strain qcr8, active compounds read low 1.03 | locus YJL168C, strain set2, active compounds read low 1.02 | locus YJL187C, strain SWE1 (second series), active compounds read low 1.02 | locus YJL187C, strain SWE1, active compounds read low 1.01 | locus YJR043C, strain POL32, active compounds read low 0.995
